Whole data set: some 5,000 sequences, median “log2 normalized fluorescence” near 0.089, cut for the highest 2% near 0.81. The sample holds the highest values, similar sequences and a random draw of the others, so the mix is not that of the screen.
Target: MYC (p64);MAX (p21), in MYC:MAX (human;human, UniProt P01106-1;P61244-2 1-439;1-151, |)
Assay: protein-binding microarray (anti-MAX antibody); PBM: 15 mM Tris-HCl pH 7.5, 100 mM KCl, 0.075% NP40, 7.5 mM beta-mercaptoethanol, 375 ng/ul BSA, 8 ng/ul poly(dA-dT):(dA-dT), 550 ng complex, 60 min, room tempe; high values mean tight binding
Conditions: protein: recombinant;recombinant; tags: 6xHis;6xHis; copies: 1;1; label: 3' end of printed strand (linker) attached to glass slide; dsDNA, one strand shown
Summary of the method: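 Binding, given as log2 normalized fluorescence, was measured on a custom Agilent glass array. The array bore ~5000 unique 12-nt sequences spotted in triplicate and converted to double strands by primer extension. It was incubated with 550 ng of human His-tagged MYC:MAX or MAX:MAX dimers from E. coli for 60 min at room temperature in Tris-KCl buffer, pH 7.5, with NP40, BSA and poly(dA-dT) competitor, and bound protein was detected with anti-MAX and secondary antibodies and scanned at 543 nm.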

Sequence of MYC (p64);MAX (p21), in MYC:MAX (P01106 16-454, chain 1 of 2): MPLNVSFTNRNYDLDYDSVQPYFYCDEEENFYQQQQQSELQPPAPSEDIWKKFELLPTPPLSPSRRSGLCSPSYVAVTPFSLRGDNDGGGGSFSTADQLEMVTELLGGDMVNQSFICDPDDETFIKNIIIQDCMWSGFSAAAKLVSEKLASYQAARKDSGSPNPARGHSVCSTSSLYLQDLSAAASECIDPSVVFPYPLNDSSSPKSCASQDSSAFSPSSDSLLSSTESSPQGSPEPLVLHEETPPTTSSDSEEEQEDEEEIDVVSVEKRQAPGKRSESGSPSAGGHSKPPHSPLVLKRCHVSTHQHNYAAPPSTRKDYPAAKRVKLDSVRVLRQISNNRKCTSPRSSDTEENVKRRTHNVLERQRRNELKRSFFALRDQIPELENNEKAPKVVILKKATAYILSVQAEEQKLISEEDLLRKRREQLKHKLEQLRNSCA
Sequence of MYC (p64);MAX (p21), in MYC:MAX (P61244 other isoform, or with tags, fused parts or gaps |, chain 2 of 2): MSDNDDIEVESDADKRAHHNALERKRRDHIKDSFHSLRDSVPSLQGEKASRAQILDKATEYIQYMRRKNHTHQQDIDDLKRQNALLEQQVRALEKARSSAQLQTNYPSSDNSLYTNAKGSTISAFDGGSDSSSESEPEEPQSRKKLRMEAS

Row | Sequence | binding signal
1 | CCGGCTGAGCAACTGTATTAATAGCTAAGATTACTATATCGACG | 0.128 log2 normalized fluorescence
2 | CCGGCTCTCACGTGGTATTAATAGCTAAGATTACTATATCGACG | 0.891 log2 normalized fluorescence
3 | CCGGCTGAAGTTGTGTATTAATAGCTAAGATTACTATATCGACG | 0.0113 log2 normalized fluorescence
4 | CCGGCTGAAAGAGAGTATTAATAGCTAAGATTACTATATCGACG | -0.0282 log2 normalized fluorescence
5 | CCGGCTGACGGATGGTATTAATAGCTAAGATTACTATATCGACG | 0.302 log2 normalized fluorescence
6 | CCGGCGTCCACGTGGTATTAATAGCTAAGATTACTATATCGACG | 0.808 log2 normalized fluorescence
7 | CCGGCTAACACGTGATATTAATAGCTAAGATTACTATATCGACG | 0.646 log2 normalized fluorescence
8 | CCGGCTTAAACGTGTTATTAATAGCTAAGATTACTATATCGACG | 0.426 log2 normalized fluorescence
9 | CCGGCCGACACGTGGTATTAATAGCTAAGATTACTATATCGACG | 1.07 log2 normalized fluorescence
10 | CCGGCTGTCACGTGTTCTTAATAGCTAAGATTACTATATCGACG | 0.848 log2 normalized fluorescence
11 | CCGGCTGATGAGGTGTATTAATAGCTAAGATTACTATATCGACG | -0.000883 log2 normalized fluorescence
12 | CCGGCTGAGACGCGGTTTTAATAGCTAAGATTACTATATCGACG | 0.131 log2 normalized fluorescence
13 | CCGGCTGAACATACGTATTAATAGCTAAGATTACTATATCGACG | 0.202 log2 normalized fluorescence
14 | CCGGCTGATACAGTGTATTAATAGCTAAGATTACTATATCGACG | 0.0568 log2 normalized fluorescence
15 | CCGGCTGAAGACCAGTATTAATAGCTAAGATTACTATATCGACG | 0.106 log2 normalized fluorescence
16 | CCGGCTGACACACGGTCTTAATAGCTAAGATTACTATATCGACG | 0.354 log2 normalized fluorescence
17 | CCGGCTGACACGTGTAATTAATAGCTAAGATTACTATATCGACG | 0.708 log2 normalized fluorescence
18 | CCGGCTGACACGTGTTATTAATAGCTAAGATTACTATATCGACG | 0.722 log2 normalized fluorescence
19 | CCGGCTGACCACCCGTATTAATAGCTAAGATTACTATATCGACG | 0.348 log2 normalized fluorescence
20 | CCGGCAGACACGAGGTTTTAATAGCTAAGATTACTATATCGACG | 0.64 log2 normalized fluorescence
21 | CCGGCTGACACGTGAGCTTAATAGCTAAGATTACTATATCGACG | 0.713 log2 normalized fluorescence
22 | CCGGCTCTCACGTGGTCTTAATAGCTAAGATTACTATATCGACG | 0.836 log2 normalized fluorescence
23 | CCGGCGAACACGTGGTATTAATAGCTAAGATTACTATATCGACG | 0.76 log2 normalized fluorescence
24 | CCGGCTGAAGGATGGTATTAATAGCTAAGATTACTATATCGACG | 0.0538 log2 normalized fluorescence
25 | CCGGCCGACACGTGGGCTTAATAGCTAAGATTACTATATCGACG | 0.893 log2 normalized fluorescence
26 | CCGGCTGACACGTGAAGTTAATAGCTAAGATTACTATATCGACG | 0.527 log2 normalized fluorescence
27 | CCGGCTGACACGTGGGCTTAATAGCTAAGATTACTATATCGACG | 0.74 log2 normalized fluorescence

Row | Sequence | binding signal
28 | CCGGCTGACACGTAGTTTTAATAGCTAAGATTACTATATCGACG | 0.406 log2 normalized fluorescence
29 | CCGGCTGCCACGTAGTGTTAATAGCTAAGATTACTATATCGACG | 0.23 log2 normalized fluorescence
30 | CCGGCTCACACGTTTTATTAATAGCTAAGATTACTATATCGACG | 0.662 log2 normalized fluorescence
31 | CCGGCTCCCACGTGGTATTAATAGCTAAGATTACTATATCGACG | 0.763 log2 normalized fluorescence
32 | CCGGCTGACACGTGATGTTAATAGCTAAGATTACTATATCGACG | 0.851 log2 normalized fluorescence
33 | CCGGCCGACACCTGTTATTAATAGCTAAGATTACTATATCGACG | 0.432 log2 normalized fluorescence
34 | CCGGCTGATCGCTTGTATTAATAGCTAAGATTACTATATCGACG | -0.00084 log2 normalized fluorescence
35 | CCGGCTTAGACGTGGTATTAATAGCTAAGATTACTATATCGACG | 0.235 log2 normalized fluorescence
36 | CCGGCTGACACGTTGCATTAATAGCTAAGATTACTATATCGACG | 0.792 log2 normalized fluorescence
37 | CCGGCTGATCCGCTGTATTAATAGCTAAGATTACTATATCGACG | -0.0182 log2 normalized fluorescence
38 | CCGGCCAACACGTTGTATTAATAGCTAAGATTACTATATCGACG | 0.669 log2 normalized fluorescence
39 | CCGGCTGACACGTGGTTTTAATAGCTAAGATTACTATATCGACG | 0.795 log2 normalized fluorescence
40 | CCGGCAGAAACGCGGTATTAATAGCTAAGATTACTATATCGACG | 0.575 log2 normalized fluorescence
41 | CCGGCTGAAGAGCTGTATTAATAGCTAAGATTACTATATCGACG | 0.00393 log2 normalized fluorescence
42 | CCGGCTGAGTGTGAGTATTAATAGCTAAGATTACTATATCGACG | 0.101 log2 normalized fluorescence
43 | CCGGCTGAATTCCCGTATTAATAGCTAAGATTACTATATCGACG | 0.003 log2 normalized fluorescence
44 | CCGGCGTACACGTGGTCTTAATAGCTAAGATTACTATATCGACG | 0.89 log2 normalized fluorescence
45 | CCGGCTGATGTATCGTATTAATAGCTAAGATTACTATATCGACG | 0.124 log2 normalized fluorescence
46 | CCGGCTGAGGACCGGTATTAATAGCTAAGATTACTATATCGACG | -0.014 log2 normalized fluorescence
47 | CCGGCTGAAACTGAGTATTAATAGCTAAGATTACTATATCGACG | 0.00205 log2 normalized fluorescence
48 | CCGGCATACACGTGGTATTAATAGCTAAGATTACTATATCGACG | 0.842 log2 normalized fluorescence
49 | CCGGCTGAAACATCGTATTAATAGCTAAGATTACTATATCGACG | 0.226 log2 normalized fluorescence
50 | CCGGCTGCCACGTGCTTTTAATAGCTAAGATTACTATATCGACG | 0.652 log2 normalized fluorescence
51 | CCGGCTCACACGTGGGCTTAATAGCTAAGATTACTATATCGACG | 0.832 log2 normalized fluorescence
52 | CCGGCTGACACGTGTGTTTAATAGCTAAGATTACTATATCGACG | 0.7 log2 normalized fluorescence
53 | CCGGCTGACTGGAGGTATTAATAGCTAAGATTACTATATCGACG | 0.07 log2 normalized fluorescence
